Key:
Test in all cases: PBM binding z-score (relative to random genomic background probes); higher = stronger binding; sequences stand for … in GC…GCGATTGACAGCGTAGAATGAAGG
[1] = test system: PPARg:RXRa DBDmut IVT, anti-RXR (DBD mutation: RXRa K156A/R161A, NR concentration 270 nM, RXRa partner concentration 90 nM)
How it was run: (§1)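 Binding z-scores were set against random background probes. The data came from custom Agilent 4×180K protein-binding microarrays carrying double-stranded probes with 34-nt variable regions, incubated 1 h with ligand-free nuclear receptor dimers. Partner-specific antibodies detected binding, and scanned fluorescence was regression-normalized.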

[2] = test system: PPARg:RXRa IVT, anti-PPARg (NR concentration 270 nM, RXRa partner concentration 90 nM)
How it was run: as §1

[3] = test system: PPARg DBDmut:RXRa IVT, anti-PPARg (DBD mutation: PPARg1 K132A/R137A, NR concentration 270 nM, RXRa partner concentration 90 nM)
How it was run: as §1

[4] = test system: PPARg DBDmut IVT, anti-PPARg (DBD mutation: PPARg1 K132A/R137A, NR concentration 270 nM)
How it was run: as §1

[5] = test system: PPARg homodimer (NR concentration 180 nM)
How it was run: as §1

[6] = test system: PXR:RXRa (NR concentration 270 nM, RXRa partner concentration 90 nM)
How it was run: as §1

[7] = test system: PXR homodimer (NR concentration 270 nM)
How it was run: as §1

[8] = test system: RARa:RXR (NR concentration 270 nM, RXRa partner concentration 90 nM)
How it was run: as §1

[9] = test system: RARa homodimer (NR concentration 270 nM)
How it was run: as §1

[10] = test system: RARb:RXRa (NR concentration 270 nM, RXRa partner concentration 90 nM)
How it was run: as §1

[11] = test system: RARb homodimer (NR concentration 270 nM)
How it was run: as §1

[12] = test system: RARg:RXRa (NR concentration 270 nM, RXRa partner concentration 90 nM)
How it was run: as §1

[13] = test system: RARg homodimer (NR concentration 270 nM)
How it was run: as §1

[14] = test system: RXRa DBDmut IVT, anti-RXR (DBD mutation: RXRa K156A/R161A, NR concentration 90 nM)
How it was run: as §1

[15] = test system: RXRa homodimer (NR concentration 180 nM)
How it was run: as §1

[16] = test system: THRa:RXRa (NR concentration 90 nM, RXRa partner concentration 90 nM)
How it was run: as §1

[17] = test system: THRa homodimer (NR concentration 90 nM)
How it was run: as §1

[18] = test system: VDR homodimer (NR concentration 270 nM)
How it was run: as §1

Sequence	PBM binding z-score [1]	PBM binding z-score [2]	PBM binding z-score [3]	PBM binding z-score [4]	PBM binding z-score [5]	PBM binding z-score [6]	PBM binding z-score [7]	PBM binding z-score [8]	PBM binding z-score [9]	PBM binding z-score [10]	PBM binding z-score [11]	PBM binding z-score [12]	PBM binding z-score [13]	PBM binding z-score [14]	PBM binding z-score [15]	PBM binding z-score [16]	PBM binding z-score [17]	PBM binding z-score [18]
ATCGAAAGGTCGGAGGTGAGTATACCCACCCGAA	-0.278	1.78	1.11	0.559	1.66	1.87	0.241	2.79	0.0274	3.28	2.03	3.26	3	0.388	3.28	1.77	-0.0288	0.152
CCAGACAGGTGAAATGTAACTCAGTCTGGTACGC	1.56	0.99	-0.289	-0.0118	0.686	0.0204	-0.634	0.296	0.296	0.614	-0.215	0.487	0.478	0.261	0.624	0.0453	-0.307	-0.0884
CCTTACGGGTCATTGACAGGTTATAGCATTTGGA	2.34	2.72	0.642	0.325	2.77	3.94	0.591	4.67	0.122	3.64	3.04	5.75	3.8	2.9	5.07	2.91	0.494	1.67
CAAACTAGGTCAAAGGTCAAAGGCGAGCCAACCA	8.87	9.3	4.87	2.24	4.33	6.93	1.55	9.2	2.6	5.86	5.32	9.06	7.75	3.02	10.4	4.91	1.64	3
GCAGACAGGTGAAACACAGGTAACTCAGGGTGGC	0.926	0.641	-0.0327	-0.651	-0.0531	-0.0674	-0.462	0.56	-0.402	0.685	0.58	1.37	0.385	-0.322	0.982	1.28	-0.504	-0.7
CTACCAAGGTGAACAAGCTCGTTGATTACTATTC	2.56	2.23	0.852	0.253	0.000283	-0.0454	-0.0254	0.251	0.281	1.41	0.567	0.606	0.761	0.373	0.526	1.63	0.878	-0.237
GCTAGTTGGCCAGTAAAAGGTCACACACCGGTCG	0.354	1.78	-0.104	-0.574	3.08	4.62	0.59	5.25	0.379	4.07	5.19	5.15	4.08	0.252	5.46	3.55	1.33	1.49
AGAATGAGGTTTCCAAAGATCAGGGAAACGCTTG	0.298	-0.0805	0.256	0.153	-0.417	-0.387	-0.601	-0.144	-0.745	-0.151	-0.579	-0.0652	-0.103	-0.247	0.124	-0.118	-0.311	-0.385
TCATATAGGTAAAAGGTGAAAGTGGGTGTGGTAA	5.36	5.24	0.898	1.26	2.63	2.31	1.28	3.5	2.39	2.22	2.35	2.16	1.01	1.87	3.15	2.07	1.12	0.877
ATATATAGGTTATCGGGTCATTCAGTTTGCGCAT	7.55	7.39	3.48	3.64	4.29	3.91	8.17	4.26	3.1	2.96	3.49	3.74	2.97	2.18	4.13	3.51	3.2	4.39
CTACCAAGGTGAACAAGGTCCTTGATTACTATTC	2.33	2.45	0.391	-0.0815	0.182	0.728	0.218	0.944	-0.035	1.64	1.02	0.733	0.947	0.723	0.86	2.29	1.03	0.358
CCTGCTAGGTCAATGGTCGGCTAAAGCAGCTCGC	4.15	4	-0.289	-0.553	1.3	0.918	-0.868	1.47	0.0604	3.73	2.9	3.87	4.16	1.74	1.88	2.42	0.749	0.149
TAGCCTAGGTCATGCGGGCAAGTATAGTGTCGGC	1.66	3.02	0.235	-0.248	1.39	1.45	-0.333	2.21	0.228	3.83	3.16	4	4.38	0.563	3.03	2.89	0.9	0.528
CAAACTAGGACAAAGGTCAAAGTCGAGCCAACCA	6.48	7.54	2.91	1.8	4.89	5.62	2.1	6.43	3.25	4.8	4.67	6.7	5.88	2.3	7.22	4.13	1.18	2.51
CCGAGTAGGTTATGAGGCATTCAGGCAACGGTGA	2.79	2.1	-0.794	-0.318	0.571	-0.101	-0.42	0.567	-0.00223	0.501	0.133	0.306	0.215	0.178	0.451	0.303	0.0556	0.0236
ATCTCTAGGTAAAGATAGTTCAGAGAATGCAAAT	1.37	1.42	0.582	1.54	0.983	0.864	0.342	0.707	0.924	0.573	0.692	0.65	0.767	-0.136	0.482	0.724	0.0734	0.51
ACCTCTAGGTAAGACTCAGTTCAGTGAAGAACGC	1.32	0.243	-0.124	-0.421	0.121	0.405	0.515	0.112	-0.37	-0.0918	0.0203	-0.0549	-0.0332	0.371	-0.0186	0.243	0.088	0.678
TTACCAAGGTGAGCTGGGGTCGTTGATCCAACTC	0.928	2.07	-0.594	-0.348	0.0514	4.52	0.268	2.72	-0.868	1.55	1.42	1.31	0.493	-0.222	2.1	4.38	1.23	1.84
CGAACGAGGGCATGAGTTGAGAGCAAATGCCGAT	3.19	2.16	-0.212	-0.733	-0.198	0.363	-0.12	0.437	-0.617	2.05	0.724	1.46	1.56	1.8	1.02	1.25	-0.339	1.26
TTACCTAGGTGAAGGTCGTTGATCCCTCTGTAGA	2.92	3.84	0.00137	-0.113	0.298	1.16	0.136	1.48	-0.66	1.45	1.21	0.824	0.525	-0.143	1.29	1.9	0.379	0.61
CCTACTGGGCCATTCAGACGTCATTGATCATATG	4.26	3.42	0.223	0.732	-0.0853	-0.71	-0.506	-0.696	-0.0635	-0.11	-0.514	-0.25	0.169	-0.119	-0.341	-0.533	-0.741	-0.378
CCTTACGGGTCACGAGTTTATAGCACGACGAGCG	4.46	5.06	0.736	0.94	2.53	4.8	2	4.85	0.68	4.27	3.38	5.62	5.24	2.39	5.78	2.82	0.451	4.44
GCTATTAGTGGAAAGGGCAACCGAATGATTCTCG	0.437	0.575	0.104	-0.457	0.772	0.478	-0.0365	0.745	0.726	1.93	1.77	1.05	1.12	0.693	0.775	0.344	-0.457	-0.143
GCTTACGGGTCAAAGGTTGTAGCATGAATAGAAT	5.13	5.38	0.728	1	3.02	5.04	0.237	7.21	0.364	3.99	2.84	5.74	4.09	2.43	8.07	3.2	0.00313	0.93
CTCGAAAGGTCGTGCTCCGGTGAGTATACCAAAC	0.784	1.77	0.64	0.56	2.34	3.57	0.18	4.87	-0.416	4.04	3.04	5.03	3.94	2.08	5.18	3.06	0.517	1.26
ACAGACAGGTGAGTTAAGGTAACTCAGCTGGACG	0.272	0.601	0.0974	0.513	0.279	0.151	-0.384	1.29	-0.525	0.48	-0.0673	0.439	0.59	-0.352	0.374	4.35	1.8	-0.547
GCTGCTAGGTCCGGTTGGTCAGCTAACGGGTACG	-0.426	-0.34	-1.47	-1.49	-1.32	-0.574	-0.913	-0.552	-1.7	0.0828	-0.107	-0.731	-0.757	-0.46	-0.726	-0.903	-0.944	-0.324
CAAACTAGGGCAAAGGTCAAAGTCGAGCCAACCA	7.98	8.53	3.73	2.63	4.12	5.98	1.29	7.53	1.54	5.15	4.68	7.57	6.04	2.02	8.18	3.87	0.591	2.25
TGAATGAGGTTAAAGCTCAGGGAACGTGGCGTCG	2.25	2.59	-0.0715	0.871	0.0932	1.07	-0.806	1.84	-0.696	1.78	0.437	1.9	0.981	1.06	2.71	2.16	0.216	0.0356

— the supplement of paper PMC6555819
